In PubChem BioAssay AID493221 (Johns Hopkins Ion Channel Center, 2011):
In all, about 2,400 compounds went through this assay and about 1,700 (71%) were called active.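 How the source made its calls: active means choline transporter activity left, mean of duplicates at 10 µM, below buffer-only control mean minus 3 SD; inactive means the rest.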 So high a share suggests a set chosen from earlier hits. These entries were drawn from the full list.

Target: High affinity choline transporter 1 (Homo sapiens) (UniProt Q9GZV3)
Sequence (Q9GZV3 whole entry, looked up): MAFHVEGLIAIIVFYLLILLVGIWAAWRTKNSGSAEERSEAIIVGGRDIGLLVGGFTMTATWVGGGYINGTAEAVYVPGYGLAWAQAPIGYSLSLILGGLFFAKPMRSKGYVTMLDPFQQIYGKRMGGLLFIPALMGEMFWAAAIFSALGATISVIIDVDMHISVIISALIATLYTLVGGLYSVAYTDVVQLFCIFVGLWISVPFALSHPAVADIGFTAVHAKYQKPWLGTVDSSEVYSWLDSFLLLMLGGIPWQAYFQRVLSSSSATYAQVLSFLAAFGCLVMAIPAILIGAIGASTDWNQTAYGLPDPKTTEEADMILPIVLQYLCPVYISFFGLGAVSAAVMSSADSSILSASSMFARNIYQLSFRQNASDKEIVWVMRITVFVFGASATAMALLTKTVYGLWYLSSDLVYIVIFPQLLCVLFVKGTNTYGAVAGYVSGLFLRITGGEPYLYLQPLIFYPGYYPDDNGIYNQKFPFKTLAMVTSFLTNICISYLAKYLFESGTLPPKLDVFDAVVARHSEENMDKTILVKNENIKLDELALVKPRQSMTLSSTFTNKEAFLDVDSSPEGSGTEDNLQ
Assay: human choline transporter blockers – cell-based, membrane potential dye, duplicate, confirmation (AID 493221)
Conditions: CHT-expressing cells, at 10 µM, LV-to-AA substituted CHT, HEK293 cells

| Structure (SMILES) | CHT activity remaining % of control (stronger effect = lower value) |
| --- | --- |
| CCc1ccccc1N1CN(Cc2ccco2)CNC1=S | inactive |
| COc1ccc(NC(=O)c2sc(N)nc2-c2ccccc2)cc1 | 53.4% (active) |
| CCCCOc1ccc(Cl)cc1CSc1nncn1N | inactive |
| COc1ccc(C(=O)NC(C)c2nccs2)cc1OC1CCN(C(C)C)CC1 (stereo not given) | 22.1% (active) |
| Cc1cccc(C)c1NC(=O)c1ccc(CN2CCc3ccccc3C2)cc1 | 53.4% (active) |
| Cc1ccc(NNC(=O)c2cccs2)cc1Cl | 64.8% (active) |
| O=C(OCC(=O)c1c[nH]c2ccccc12)c1cccc(O)c1 | 56% (active) |
| O=C(O/N=C(/c1ccccc1)c1ccncc1)c1ccccc1[N+](=O)[O-] | 60.1% (active) |
| O=C(O)c1ccc(N/N=C/c2cn(-c3ccccc3)nc2-c2cccs2)cc1 | 65.1% (active) |
| Cc1cccc(N(C)C(=O)CN2C(=O)COc3ccc(S(=O)(=O)N4CCCCCC4)cc32)c1 | 56.8% (active) |
| CCC(C)c1ccc(NC(=S)NCc2ccccn2)cc1 (stereo not given) | 45.6% (active) |
| FC(F)(F)c1cccc(NC(=S)Nc2cccc(Cl)c2)c1 | inactive |
| C=CCn1c(SCc2ccc(C(=O)NCCO)cc2)nc2ccccc2c1=O | inactive |
| COc1ccc(C(=O)NNC(=S)NC(=O)c2ccccc2)cc1 | 59.6% (active) |
| COCCNc1nc(-n2nc(C)cc2C)nc2sc3c(c12)CCCC3 | 71.2% (active) |
| Cc1[nH]c2ccccc2c1C(=O)CN1CCCC(C)C1 (stereo not given) | 60.9% (active) |
| CNCC(O)c1ccc(O)c(O)c1 (stereo not given) | 33.7% (active) |
| COc1ccc(C(=O)NC(Cc2ccc(OC(=O)c3ccc(OC)cc3)cc2)C(=O)O)cc1 (stereo not given) | 18.8% (active) |

| Structure (SMILES) | CHT activity remaining % of control (stronger effect = lower value) |
| --- | --- |
| COc1ccc(S(=O)(=O)N2CCN(C(=O)NC3CCCCC3)CC2)cc1 | inactive |
| N#Cc1ccc(C(=O)Nc2cccc3cccnc23)c(F)c1 | inactive |
| O=C(O)CC1=C(Nc2ccccc2)C(=O)N(c2ccccc2)C1c1ccc(Cl)cc1 (stereo not given) | 26.7% (active) |
| CC1CCN(C(=O)CN(c2ccc(Oc3ccccc3)cc2)S(C)(=O)=O)CC1 | inactive |
| OC1CN=C2Sc3ccccc3N2C1 (stereo not given) | 46.2% (active) |
| O=C(NCCc1ccc2c(c1)OCCO2)c1cc2ccccc2o1 | 42.2% (active) |
| CC(=O)Nc1nc2c(s1)C(=O)NCC(C)(C)C2 | inactive |
| COc1ccc(Cn2c(=O)sc3ccccc32)cc1OC | 63.4% (active) |
| C/C(=N/NC(=O)c1cc(Cl)ccc1O)C12CC3CC(CC(C3)C1)C2 | 46.3% (active) |
| CC1(C)SC2C(NC(=O)COc3ccccc3)C(=O)N2C1C(=O)O (stereo not given) | inactive |
| CCCCCn1c(=O)[nH]c2cc(C(=O)NCCCN3CCCCC3C)ccc2c1=O (stereo not given) | 35.4% (active) |
| CCNC(=O)CC1C(=O)N(c2ccc(F)cc2)C(=O)N1CCc1sccc1C (stereo not given) | inactive |
| O=C(CCCN1C(=O)CSc2ncccc21)N1CCN(c2cccc(C(F)(F)F)c2)CC1 | 42.1% (active) |
| CN(CCC#N)c1ncnc2scc(-c3ccccc3)c12 | 50.5% (active) |
| COc1ccc(C(=O)NC(=S)NNC(=O)CCc2ccccc2)cc1 | 66.3% (active) |
| O=S(=O)(c1cccc(-c2nnc(SC(F)F)n2-c2ccccc2)c1)N1CCCCC1 | inactive |
| Cc1cc(OC(C)C(=O)Nc2ccc(S(=O)(=O)Nc3onc(C)c3C)cc2)cc(C)c1Cl (stereo not given) | 57.7% (active) |
